# Source: publication PMC8384837, “Expanding the binding specificity for RNA recognition by a PUF domain”
# How the values were obtained:
# Assay in all cases: yeast three-hybrid, YBZ-1, SC-Leu-His + 0.5 mM 3-AT, 4 days
# Settings in all cases: tags: N-Gal4 AD-HA kept; label: inside an RPR1-promoter hybrid RNA with tandem MS2 sites; ssRNA
# [1] = target: PUM1 PUF domain R5-KRE (Homo sapiens, UniProt Q14671 828-1176, C1007K;Q1011E)
# Outline: (§1)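 The interaction score is the log change in variant frequency from input to selection. Scores were computed in log2 with a pseudocount of 1 for absent variants, using Illumina sequencing of PCR-amplified repeat regions. The input came from four days on SC-Leu and the selection from four days on SC-Leu-His + 0.5 mM 3-AT. The cells were strain YBZ-1 (LexA–MS2 coat fusion, HIS3 reporter) co-expressing Pumilio-1 PUF domain libraries and matching RNA elements from a centromeric plasmid.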
# [2] = target: PUM1 PUF domain R5-MRG (Homo sapiens, UniProt Q14671 828-1176, C1007M;Q1011G)
# Outline: as §1
# [3] = target: PUM1 PUF domain R5-KSW (Homo sapiens, UniProt Q14671 828-1176, C1007K;R1008S;Q1011W)
# Outline: as §1
# [4] = target: PUM1 PUF domain R7-ERQ (Homo sapiens, UniProt Q14671 828-1176, S1079E;N1080R;E1083Q)
# Outline: as §1
# [5] = target: PUM1 PUF domain R7-RQR (Homo sapiens, UniProt Q14671 828-1176, S1079R;N1080Q;E1083R)
# Outline: as §1
# [6] = target: PUM1 PUF domain R5-NSI (Homo sapiens, UniProt Q14671 828-1176, C1007N;R1008S;Q1011I)
# Outline: as §1
# [7] = target: PUM1 PUF domain R7-TMG (Homo sapiens, UniProt Q14671 828-1176, S1079T;N1080M;E1083G)
# Outline: as §1
# Sequence of PUM1 PUF domain R5-MRG (Q14671 828-1176 C1007M/Q1011G): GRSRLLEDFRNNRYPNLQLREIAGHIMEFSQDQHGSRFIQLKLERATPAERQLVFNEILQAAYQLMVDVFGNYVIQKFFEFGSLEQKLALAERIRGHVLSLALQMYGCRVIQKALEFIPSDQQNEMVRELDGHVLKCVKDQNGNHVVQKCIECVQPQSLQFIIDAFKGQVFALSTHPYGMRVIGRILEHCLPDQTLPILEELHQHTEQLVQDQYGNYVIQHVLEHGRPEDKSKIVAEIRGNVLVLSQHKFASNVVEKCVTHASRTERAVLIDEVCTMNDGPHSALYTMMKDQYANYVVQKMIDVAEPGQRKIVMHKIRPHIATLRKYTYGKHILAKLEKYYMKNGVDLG
# Sequence of PUM1 PUF domain R7-RQR (Q14671 828-1176 S1079R/N1080Q/E1083R): as the sequence (Q14671 828-1176 C1007M/Q1011G) above, with M180C, G184Q, S252R, N253Q, E256R counted along it
# Sequence of PUM1 PUF domain R5-NSI (Q14671 828-1176 C1007N/R1008S/Q1011I): as the sequence (Q14671 828-1176 C1007M/Q1011G) above, with M180N, R181S, G184I counted along it
# Sequence of PUM1 PUF domain R7-TMG (Q14671 828-1176 S1079T/N1080M/E1083G): as the sequence (Q14671 828-1176 C1007M/Q1011G) above, with M180C, G184Q, S252T, N253M, E256G counted along it
# Sequence of PUM1 PUF domain R5-KRE (Q14671 828-1176 C1007K/Q1011E): as the sequence (Q14671 828-1176 C1007M/Q1011G) above, with M180K, G184E counted along it
# Sequence of PUM1 PUF domain R7-ERQ (Q14671 828-1176 S1079E/N1080R/E1083Q): as the sequence (Q14671 828-1176 C1007M/Q1011G) above, with M180C, G184Q, S252E, N253R, E256Q counted along it
# Sequence of PUM1 PUF domain R5-KSW (Q14671 828-1176 C1007K/R1008S/Q1011W): as the sequence (Q14671 828-1176 C1007M/Q1011G) above, with M180K, R181S, G184W counted along it
sequence,measurement,setting,value
GGCUAGAACUAGUGGAUCCCCCGGCGCCCGGCGGCUCGAGCCCGGGUAAGUGUCAAUAGUCUGCAUGCCGCCGGGCGCCAUGCCUGCAGGUCGACUCUAGAAAACAUG,binding signal,[1],2.98 log2 enrichment (interaction score)
same,binding signal,[2],0.97 log2 enrichment (interaction score)
same,binding signal,[3],2.82 log2 enrichment (interaction score)
GGCUAGAACUAGUGGAUCCCCCGGCGCCCGGCGGCUCGAGCCCGGGUAAGUCUAAAUAGUCUGCAUGCCGCCGGGCGCCAUGCCUGCAGGUCGACUCUAGAAAACAUG,binding signal,[4],2.6 log2 enrichment (interaction score)
same,binding signal,[5],3.17 log2 enrichment (interaction score)
GGCUAGAACUAGUGGAUCCCCCGGCGCCCGGCGGCUCGAGCCCGGGUAAGUGUUAAUAGUCUGCAUGCCGCCGGGCGCCAUGCCUGCAGGUCGACUCUAGAAAACAUG,binding signal,[2],3.12 log2 enrichment (interaction score)
same,binding signal,[6],3.96 log2 enrichment (interaction score)
GGCUAGAACUAGUGGAUCCCCCGGCGCCCGGCGGCUCGAGCCCGGGUAAGUUUAAAUAGUCUGCAUGCCGCCGGGCGCCAUGCCUGCAGGUCGACUCUAGAAAACAUG,binding signal,[5],4.97 log2 enrichment (interaction score)
same,binding signal,[7],2.65 log2 enrichment (interaction score)
